# Results taken from PubChem BioAssay (NCATS).
# Inconclusive results are not listed. Entries that show only a call come without a potency. The source made the active and inactive calls. Calls come from the whole dose curve; as a rule, active = well fitted inhibition curve with a large enough effect; inconclusive = small, poorly fitted or top-dose-only effect; inactive = no such curve, though single readings can be large or run the other way.
# Legend:
# [1] = tested on: Zika virus NS2B-NS3 protease (unlinked complex); assay: Primary screen GU Rhodamine qHTS for Zika virus inhibitors: Unlinked NS2B-NS3 protease assay (AID 1347159); conditions: Recombinant ZIKV NS2B-NS3 protease, Rhodamine110 substrate fluorescence; series mostly up to 107 µM; note: nearly all actives have a fitted effect of over 60% in size
# In short: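 Enzyme 25 nM in Tris-HCl pH 8.0 + 0.01% Tween 20; compounds up to 114 microM, 15 min RT dark; + Rhod110 substrate 1.5 microM; read t0 and 15 min; delta fluorescence → % inhibition → 4-parameter Hill fit.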
# [2] = tested on: Zika virus NS2B-NS3 protease (linked construct); assay: Primary screen NINDS Rhodamine qHTS for Zika virus inhibitors (AID 1347160); conditions: purified NS2B-NS3 protease, Rhodamine110 substrate fluorescence; series mostly up to 57.1 µM; note: nearly all actives have a fitted effect of over 55% in size
# In short: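 Enzyme (25 nM, linked NS2B-NS3) was preincubated 15 min with compound in 10 mM Tris-HCl pH 8.0, 0.01% Tween 20. Rhodamine110 substrate (1.5 microM) was then added and fluorescence read at start and after 15 min.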
# Potency is the fitted concentration of half-maximal effect.
Structure (SMILES),Potency [1],Potency [2]
CCCCc1c(-c2ccc(OC)cc2)[nH]c2nccnc12,inactive,inactive
O=C(Nc1ccc(-c2ccnc(Nc3ccc(N4CCOCC4)cc3)n2)cc1)C1CCCN1 (stereo unspecified),inactive,inactive
O=C(c1c(F)ccc(NS(=O)(=O)N2CC[C@@H](F)C2)c1F)c1c[nH]c2ncc(-c3cnc(C4CC4)nc3)cc12,inactive,inactive
CCN1CCN(Cc2ccc(C(=O)Nc3ccc(C)c(Oc4ccc5c(c4)CC(=O)N5)c3)cc2C(F)(F)F)CC1,inactive,inactive
C=C[C@@]12COC(=O)C(=C)[C@@H]1[C@@H](O)[C@H](C(=C)C(=O)OC)[C@@H](O)C2,inactive,inactive
Nc1nc(O)c(C2=C3C(=Nc4ccccc43)C(=O)NCC2)[nH]1,inactive,inactive
CC1(C)OC[C@H](NC(=O)Nc2ccc(Br)cc2Br)[C@H](c2ccccc2)O1,inactive,inactive
CC1(C)CCC2(C(=O)OC3OC(COC4OC(CO)C(O)C(O)C4O)C(O)C(O)C3O)CCC3(C)C(=CCC4C5(C)CCC(OC6OCC(O)C(O)C6O)C(C)(C)C5CCC43C)C2C1O (stereo unspecified),inactive,inactive
Cc1c[nH]c2ncnc(N3CCC(CN)(C(=O)Nc4cccc(OC(=O)N(C)C)c4)CC3)c12,inactive,inactive
CC(C)(Cc1nc(-c2ccc(O)cn2)no1)C(=O)NC1=C(C(=O)O)CCCC1,inactive,inactive
O=C(Nc1cccc([N+](=O)[O-])c1)c1cccc(S(=O)(=O)N2CCCCCC2)c1,inactive,inactive
CC(=O)OC(C)(C)/C=C/C(=O)C(C)(O)C1C(O)CC2(C)C3CC=C(C(C)(C)C(=O)O)C(CC(=O)O)C3(C)C(=O)CC12C (stereo unspecified),inactive,inactive
COc1cc(N2CCC(N3CCN(C)CC3)CC2)ccc1Nc1ncc(Cl)c(Nc2ccccc2P(C)(C)=O)n1,inactive,inactive
Cn1nc(C(C)(C)C)cc1C(=O)N[C@@H](Cc1cccc(Cl)c1)C(=O)NCC#N,inactive,inactive
COc1ccc(C(=O)Nc2c(Cl)cncc2Cl)cc1OC1CCCC1,inactive,inactive
CC(=O)O[C@@H]1CC[C@@]2(C)C(CC[C@]3(C)C2[C@H](O)C=C2[C@H]4[C@@H](C)[C@H](C)CC[C@]4(C)CC[C@]23C)[C@@]1(C)C(=O)O (stereo partly specified),7.08 µM (active),11.2 µM (active)
CC(=O)NCc1cccc(OC[C@@H](O)CNCCc2ccc(NS(=O)(=O)c3ccccc3)cc2)c1,inactive,inactive
CN[C@@H]1[C@H](O[C@H]2[C@H](O[C@@H]3[C@@H](O)[C@H](O)[C@@H](N=C(N)N)[C@H](O)[C@H]3N=C(N)N)O[C@@H](C)[C@]2(O)CO)O[C@@H](CO)[C@H](O)[C@H]1O,inactive,inactive
CC(C)(C[C@@](O)(Cc1cc2ccncc2[nH]1)C(F)(F)F)c1cc(F)ccc1O,inactive,inactive
C=C1C(=O)O[C@H]2C3=C(C)CCC[C@]3(C)C(=O)C[C@@H]12,inactive,inactive
C=C(C(=O)O[C@H]1C/C(C)=C/CC/C(CO)=C/[C@H]2OC(=O)C(=C)[C@H]12)C(O)CO (stereo partly specified),inactive,inactive
CCOC(=O)N1CCC(N2CCC[C@@H](NC(=O)c3ccccc3C)C2)CC1,inactive,inactive
C/C=C/C=C/c1cc2c(C=O)c(O)c(CC=C(C)C)cc2o1,12.6 µM (active),17.8 µM (active)
